# Source: PubChem BioAssay AID588352 (The Scripps Research Institute Molecular Screening Center, 2011)
# The whole screen tested about 360,000 compounds, of which about 620 (0.17%) were called active.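 Rule for the calls: active = inhibition above a per-campaign cutoff, the mean of all compounds plus 3 SD (cut at about 60% in these data); inactive = the rest.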 The sample as a whole holds a higher share of actives than the screen did.
# Molecular target: Nuclear receptor coactivator 3 (Homo sapiens) (UniProt Q9Y6Q9)
# Assay: SRC3 coactivator transcriptional activity inhibitors, primary screen, cell-based, luminescence (AID 588352);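 note: 0% = DMSO-treated cells and 100% = gossypol-treated cells at 36 µM; higher means less SRC3-driven luciferase light from the GAL4 reporter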
# Details: HEK293 GAL4-SRC3 luciferase reporter, at 3.6 µM, stronger effect = higher value
# Nuclear receptor coactivator 3 (Homo sapiens), sequence (Q9Y6Q9 whole entry, looked up, the tested form may be a part): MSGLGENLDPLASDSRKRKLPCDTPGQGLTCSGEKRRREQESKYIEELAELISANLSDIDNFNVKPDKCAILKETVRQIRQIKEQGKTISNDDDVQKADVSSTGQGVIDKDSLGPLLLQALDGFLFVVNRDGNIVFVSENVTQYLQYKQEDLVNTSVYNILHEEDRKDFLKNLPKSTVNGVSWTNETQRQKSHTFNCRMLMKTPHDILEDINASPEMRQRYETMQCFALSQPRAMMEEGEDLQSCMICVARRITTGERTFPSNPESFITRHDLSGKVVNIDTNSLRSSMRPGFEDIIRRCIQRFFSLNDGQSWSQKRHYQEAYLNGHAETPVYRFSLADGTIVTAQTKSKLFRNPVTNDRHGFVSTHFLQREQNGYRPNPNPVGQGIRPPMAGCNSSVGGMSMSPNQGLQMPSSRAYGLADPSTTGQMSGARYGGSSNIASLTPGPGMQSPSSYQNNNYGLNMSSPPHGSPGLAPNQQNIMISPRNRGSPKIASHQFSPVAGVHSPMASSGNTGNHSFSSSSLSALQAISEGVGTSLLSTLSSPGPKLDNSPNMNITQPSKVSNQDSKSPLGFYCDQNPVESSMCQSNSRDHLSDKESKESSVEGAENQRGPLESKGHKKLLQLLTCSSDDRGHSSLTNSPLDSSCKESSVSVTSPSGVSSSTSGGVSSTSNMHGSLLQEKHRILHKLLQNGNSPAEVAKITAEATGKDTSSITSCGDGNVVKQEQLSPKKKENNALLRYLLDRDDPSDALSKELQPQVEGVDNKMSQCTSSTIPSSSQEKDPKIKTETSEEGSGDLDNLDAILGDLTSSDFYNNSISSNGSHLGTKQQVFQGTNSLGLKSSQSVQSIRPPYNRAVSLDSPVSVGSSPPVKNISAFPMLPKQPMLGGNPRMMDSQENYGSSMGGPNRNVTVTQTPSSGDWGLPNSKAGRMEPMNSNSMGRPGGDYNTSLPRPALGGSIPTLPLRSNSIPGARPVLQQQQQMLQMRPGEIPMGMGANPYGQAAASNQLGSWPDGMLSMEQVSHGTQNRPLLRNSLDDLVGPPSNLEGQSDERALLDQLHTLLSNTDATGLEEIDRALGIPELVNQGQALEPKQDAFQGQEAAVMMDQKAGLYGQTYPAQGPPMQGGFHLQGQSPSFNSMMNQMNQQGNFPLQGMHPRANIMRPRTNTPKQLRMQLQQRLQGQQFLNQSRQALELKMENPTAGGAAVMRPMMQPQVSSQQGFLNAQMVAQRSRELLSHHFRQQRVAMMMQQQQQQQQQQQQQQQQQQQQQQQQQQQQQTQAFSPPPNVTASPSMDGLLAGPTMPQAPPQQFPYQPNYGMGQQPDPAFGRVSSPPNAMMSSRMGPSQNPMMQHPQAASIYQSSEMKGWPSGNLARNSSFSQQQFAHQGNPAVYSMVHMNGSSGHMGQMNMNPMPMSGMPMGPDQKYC
row,Structure (SMILES),inhibition
1,COC1C(O)C(C)OC(OC2CCC3(C=O)C(CCC4C3CCC3(C)C(C5=CC(=O)OC5)CCC43O)C2)C1O (stereo not given),90.5% (active)
2,COC(=O)[C@@H]1C(OC(=O)c2ccccc2)CC2CCC1N2C (stereo not given in full),14.1% (inactive)
3,CNC(=S)N/N=C1\C2CN3CCN(C2)CC1(c1ccccc1)C3,8.65% (inactive)
4,O=C(Cn1c(=O)n(CC2CS2)c2ccccc21)N1CCCCC1 (stereo not given),-25.5% (inactive)
5,Cn1c(O)c(C=Nc2ccc3c(c2)CCC3)c(=O)n(C)c1=O,-9.05% (inactive)
6,COP(=O)(OC)C(NC(=O)c1ccc(C)cc1)C(Cl)(Cl)Cl (stereo not given),-4% (inactive)
7,c1ccc2sc(N3CCNCC3)nc2c1,-3.09% (inactive)
8,CCOC(=O)C1CN(C)CCC1=O (stereo not given),21.1% (inactive)
9,OC(Cn1c2ccccc2c2ccccc21)C[n+]1ccccc1 (stereo not given),-8.77% (inactive)
10,CC12CCC(O)CC1CCC1C2CCC2(C)C(C(=O)CC(O)C(F)(F)F)CCC12 (stereo not given),15.9% (inactive)
11,Cc1ccc(P(=S)(c2ccc(C)o2)N2CCOCC2)o1,6.64% (inactive)
12,CCCCCCCCCCCCn1ccc(=N)cc1,76.9% (active)
13,CCOc1ccc(-c2cc(C)[n+](CCN(CC)CC)c(-c3ccc(OCC)cc3)c2)cc1,78% (active)
14,COc1ccc2[nH]c3c(c2c1)CCN[C@H]3C,7.99% (inactive)
15,CC1CCCN1CCC(C(N)=O)(c1ccccc1)c1ccccc1 (stereo not given),-21.2% (inactive)
16,CN(C)CCN(CC1CCCN(Cc2ccccc2F)C1)C(=O)Cc1ccc(F)c(F)c1 (stereo not given),3.08% (inactive)
17,C[N+]1(C)CCOC(O)(c2ccc(-c3ccc(C4(O)C[N+](C)(C)CCO4)cc3)cc2)C1 (stereo not given),20.3% (inactive)
18,COc1ccccc1CN1CCN(C(=O)Cc2ccccc2)CC1,2.02% (inactive)
19,Fc1cccc(F)c1CN1CCN(Cc2c(F)cccc2F)CC1,28.2% (inactive)
20,Cn1c(C(=O)N2CCC(C(=O)N3CCC4(CC3)OCCO4)CC2)cc2sccc21,6.98% (inactive)
21,C[C@]12CC[C@H](O)C[C@H]1CC[C@@H]1C2CC[C@]2(C)[C@@H](C3=CC(=O)OC3)[C@@H](O)C[C@]12O (stereo not given in full),63.5% (active)
22,C=CC12CN(C)[C@@H]3C4CO[C@H](C[C@H]41)[C@]1(C(=O)Nc4ccccc41)[C@@H]32 (stereo not given in full),4.33% (inactive)
23,COc1cccc(OC)c1C(=O)NC(=S)N1C[C@H]2C[C@H](C1)c1cccc(=O)n1C2,19.2% (inactive)
24,NC(=O)Cn1cc(C(=O)c2ccccc2F)c2ccccc21,10.3% (inactive)
25,COC(=O)C1=C(c2ccc(-c3ccccc3)c(F)c2)C[C@@H]2CC[C@H]1N2C(=O)NCc1ccc(F)cc1,9.01% (inactive)
26,CC(=O)OC1C2(CC3N4C(=O)C5(CO)SSC4(CC31O)C(=O)N5C)OC(C)C(C)(C)C2=O (stereo not given),67.7% (active)
27,CN(C)P(=S)(Nc1ccccc1)C(Cl)(Cl)Cl (stereo not given),6.36% (inactive)
28,CC(c1ccccc1)(c1ccccc1)c1ccncc1,16.2% (inactive)
29,CCC(C)(O)C(=O)OC1C(=O)OC2CC3C(C)=CC(=O)C(O)C3(C)C3C4(O)OCC23C1C(C)C4O (stereo not given),93.7% (active)
30,Cc1cccc(OP(=O)(Oc2cccc(C)c2)OC(c2ccccc2)C(F)(F)F)c1 (stereo not given),-1.86% (inactive)
